Assay results: PubChem BioAssay (NCATS)
Inconclusive results are not listed. Activity calls are given as the source filed them. Calls follow the shape of the dose curve; as a rule, active = well fitted cell-killing curve with a large enough effect; inconclusive = small, poorly fitted or top-dose-only effect; inactive = flat fitted curve, though single readings scatter.

Legend:
[1] = Cell Viability - LYMP2-015 (AID 971); also: nearly all actives have a fitted effect of over 55% in size
In short: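 AC50 values reflect Hill-model fits of ATP-based luminescence (CellTiter-Glo) from a human lymphoblastoid line, 2500 cells/well, treated 24 hr at 37 C.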

[2] = Cell Viability - LYMP2-017 (AID 972); also: series mostly up to about 92 µM; nearly all actives have a fitted effect of over 55% in size
In short: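 In this qHTS format, lymphoblastoid cells in complete medium receive test compound for a day at 37 C before ATP content is quantified by luciferase luminescence. Reported AC50 figures come from standard Hill-equation curve fitting.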

[3] = Cell Viability - LYMP2-019 (AID 973); also: nearly all actives have a fitted effect of over 55% in size
In short: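 AC50 values come from Hill-equation modelling of qHTS concentration-response curves, where viability is measured as luciferase-based ATP luminescence in the lymphoblastoid line after 24 hr compound exposure in complete culture medium.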

[4] = Cell Viability - LYMP2-021 (AID 974);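 also: compound exposure lasts 24 hours at 37 °C; nearly all actives have a fitted effect of over 55% in size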
In short: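 In qHTS format, compounds are tested against 2500 lymphoblastoid cells per well for 24 h; viable cell number is inferred from ATP-driven luciferase light, and Hill-equation fitting yields AC50 values.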

[5] = Cell Viability - LYMP2-023 (AID 975)
In short: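 In this qHTS, ATP-based luciferase luminescence (CellTiter-Glo) is quantified in human lymphoblastoid cells after 24 hr compound treatment at 37 C; tetraoctylammonium bromide serves as positive control. Concentration-response curves are Hill-fitted to give AC50.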

[6] = Cell Viability - LYMP2-025 (AID 976); also: series mostly up to about 92 µM
In short: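 Luminescent ATP readout after 24 hr treatment of a human lymphoblastoid line (LYMP2-025, 2500 cells/well, 37 C). Reagent developed 30 min at room temperature; AC50 fitted with the Hill equation.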

[7] = Cell Viability - LYMP2-002 (AID 977); also: series mostly up to about 92 µM
In short: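 Human lymphoblastoid cells, 2500/well, complete medium; 5 h 37 C settle; compound 24 h 37 C; CellTiter-Glo, 30 min RT; luminescence. Decrease in ATP = cytotoxicity; AC50 via Hill equation.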

[8] = Cell Viability - LYMP2-006 (AID 978); also: series mostly up to about 92 µM; nearly all actives have a fitted effect of over 60% in size
In short: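 Potency values are Hill-fit AC50s for decreases in intracellular ATP (CellTiter-Glo luminescence). LYMP2-006 lymphoblastoid cells, 2500 per well, were exposed to compound in complete culture medium for 24 hr at 37 C.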

[9] = Cell Viability - LYMP2-007 (AID 979);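 also: cells exposed to compound for 24 h before reading; nearly all actives have a fitted effect of over 60% in size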
In short: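 Measured via luciferase-based ATP quantitation: lymphoblastoid cells, 24 hr compound exposure at 37 C, AC50 from Hill fits.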

[10] = Cell Viability - LYMP2-008 (AID 980); also: nearly all actives have a fitted effect of over 60% in size
In short: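 Measured: ATP-dependent luminescence, proportional to viable cell number, in human lymphoblastoid cells treated 24 hr with compound in complete culture medium. Values are AC50s from Hill-equation modelling of qHTS titrations.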

[11] = Cell Viability - LYMP2-010 (AID 981); also: nearly all actives have a fitted effect of over 55% in size
In short: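 This 24 hr viability screen uses LYMP2-010 lymphoblastoid cells, quantifies ATP via luciferase luminescence, and derives AC50 from Hill fits of qHTS concentration-response data.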

[12] = Cell Viability - LYMP2-012 (AID 982)
[13] = Cell Viability - LYMP2-014 (AID 983); also: series mostly up to about 92 µM; nearly all actives have a fitted effect of over 50% in size
In short: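 Quantitative HTS in lymphoblastoid cells: 24 hr compound exposure, then CellTiter-Glo ATP luminescence. Positive control was tetraoctylammonium bromide, 6.4pM to 92 uM.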

[14] = Cell Viability - LYMP2-016 (AID 984); also: nearly all actives have a fitted effect of over 55% in size
In short: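 Cytotoxicity was scored by luminescent ATP content (CellTiter-Glo) after 24 h compound exposure at 37 C of a human lymphoblastoid line at 2500 cells/well. Concentration-response data were fitted to the Hill equation for AC50.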

[15] = Cell Viability - LYMP2-018 (AID 985); also: nearly all actives have a fitted effect of over 50% in size
In short: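 In this qHTS viability assay, cells are treated for 24 hr and cellular ATP is quantified by luciferase-based luminescence, with tetraoctylammonium bromide as positive control.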

[16] = Cell Viability - LYMP2-020 (AID 986)
In short: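 Cells at 2500 per well receive a 24 hr compound exposure at 37 C. Viability is measured as ATP-dependent luciferase luminescence, with AC50 modeled from qHTS concentration-response curves.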

[17] = Cell Viability - LYMP2-022 (AID 987); also: nearly all actives have a fitted effect of over 55% in size
In short: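 In this qHTS cytotoxicity screen, compound titrations were incubated 24 hr at 37 C with human lymphoblastoid cells in complete medium. Luciferase-based ATP luminescence provided the viability signal.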

[18] = Cell Viability - LYMP2-024 (AID 988); also: nearly all actives have a fitted effect of over 60% in size
In short: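 Cells at 2500 per well received compound for 24 hr after a 5 hr settling period. Viability was scored by CellTiter-Glo luminescence, with AC50 from Hill fits.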

[19] = Cell Viability - LYMP2-026 (AID 989); also: nearly all actives have a fitted effect of over 50% in size
In short: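 Acute toxicity screen in complete culture medium, with 24 hr compound exposure at 37 C. Viability read as cellular ATP via luciferase reaction, with tetraoctylammonium bromide (6.4pM to 92 uM) as positive control.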

[20] = Cell Viability - LYMP1-002 - Assay at 24 hr (AID 993)
In short: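 Viability was judged from intracellular ATP using a luciferase read-out, following a 24-hour compound incubation at 37 C of lymphoblastoid cells seeded at 2500 per well. Concentration-response data were fitted to the Hill equation for AC50.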

Measured: outcome

C=C(C)[C@H]1CC=C(C)C(=O)C1
inactive: all assays above

C=CC(C)(O)CCC=C(C)C (stereo not given)
inactive: all assays above

COS(C)(=O)=O
inactive: all assays above

Cc1occc(=O)c1O
inactive: all assays above

CC1=CC(=O)CC(C)(C)C1(O)/C=C/C(C)=C\C(=O)O (stereo not given)
inactive: all assays above
